Measurements reported in PubChem BioAssay (NCI).
The panel holds about 83,000 compounds, 20% with a hit somewhere; the sample as a whole holds those more often.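 Single-concentration screen, 48 h exposure, 96-well plates. Endpoint: percent growth. Below 10 = active.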 A number with no mark means an inactive call. Activity calls are given as the source filed them.

Columns and labels:
Experiment in all cases: NCI-60 one-dose screen, 48 h (100 = growth as untreated, 0 = no growth, -100 = all killed)
NCI-H460 lung = conditions: 10 µM unless noted
COLO 205 colon = conditions: 10 µM
K-562 leukemia = conditions: 10 µM unless noted
MALME-3M melanoma = conditions: 10 µM unless noted
RXF 393 renal = conditions: 10 µM unless noted
M14 melanoma = conditions: 10 µM unless noted
HCT-15 colon = conditions: 10 µM
SNB-75 CNS = conditions: 10 µM unless noted
SNB-19 CNS = conditions: 10 µM unless noted
SK-MEL-5 melanoma = conditions: 10 µM unless noted
ACHN renal = conditions: 10 µM unless noted
SR leukemia = conditions: 10 µM
OVCAR-8 ovarian = conditions: 10 µM unless noted
OVCAR-4 ovarian = conditions: 10 µM unless noted
IGROV1 ovarian = conditions: 10 µM
OVCAR-3 ovarian = conditions: 10 µM unless noted
BT-549 breast = conditions: 10 µM
SW-620 colon = conditions: 10 µM unless noted
HCC-2998 colon = conditions: 10 µM unless noted
MDA-MB-435 melanoma = conditions: 10 µM unless noted

| Structure (SMILES) | growth (NCI-H460 lung) | growth (COLO 205 colon) | growth (K-562 leukemia) | growth (MALME-3M melanoma) | growth (RXF 393 renal) | growth (M14 melanoma) | growth (HCT-15 colon) | growth (SNB-75 CNS) | growth (SNB-19 CNS) | growth (SK-MEL-5 melanoma) | growth (ACHN renal) | growth (SR leukemia) | growth (OVCAR-8 ovarian) | growth (OVCAR-4 ovarian) | growth (IGROV1 ovarian) | growth (OVCAR-3 ovarian) | growth (BT-549 breast) | growth (SW-620 colon) | growth (HCC-2998 colon) | growth (MDA-MB-435 melanoma) |
| --- | --- | --- | --- | --- | --- | --- | --- | --- | --- | --- | --- | --- | --- | --- | --- | --- | --- | --- | --- | --- |
| CCC[CH2][Sn]1([CH2]CCC)[O]C(=O)c2cccc([N+](=O)[O-])c2C(=O)[O]1 | -5.56% (active) | -97.1% (active) | -12.3% (active) | -88.4% (active) | -95.2% (active) | -89.2% (active) | -85.5% (active) | -82.3% (active) | -92.8% (active) | -89.8% (active) | -100% (active) | -31.6% (active) | -93.1% (active) | -91.6% (active) | -76% (active) | -99.3% (active) | -99.6% (active) | -54.6% (active) | -84.7% (active) |  |
| C1CN1c1nc(N2CC2)nc(N2CC2)n1 | 16.5% | 61.4% | 26.4% | 49.7% | 39% | 25.1% | 23.8% | -17.6% (active) | 35.9% | 20.1% | -29.7% (active) | 6.79% (active) |  | 44.6% | -3.62% (active) | 65.8% | 46.1% | 51.8% | 49.7% | 63.9% |
| COc1ccc(/C=C(/C(=O)N2CCCC2)c2cc(OC)c(OC)c(OC)c2)cc1N | 13.5% | 5.31% (active) | 16.1% |  | 11.2% | 11.7% | 29.2% | -12.2% (active) | 44.4% | 20% | 45.2% | 19.5% | 41.8% | 46.4% | 51.4% | 0.49% (active) | 57.1% | 25.6% | 68.5% | -39.8% (active) |
| O=C(O)c1cccc(CCl)c1 | 103% | 106% | 101% | 110% | 112% | 95.8% | 93% | 87.2% | 114% | 113% | 100% | 89.5% | 96.5% | 105% |  | 109% | 96.6% | 110% | 112% | 104% |
| COc1ccc(/C=C\c2cc(OC)c(OC)c(OC)c2)cc1N/C=C\C(=O)c1c[nH]c2ccccc12 | 6.44% (active) | -65.6% (active) | 13.7% | 57.8% | 29.2% |  | 12.5% | 19.1% | 38.6% | -53.9% (active) | 15% | 2.48% (active) | 21.4% |  | 21.8% | -9.54% (active) | 6.79% (active) | 24.7% | 21.4% | -7.95% (active) |
| N#CC1=C(N)Oc2cc3c(cc2C1c1cccs1)OCO3 (stereo unspecified) | 15.6% | -7.45% (active) |  | 40% | -5.68% (active) |  | 35.5% | -14.9% (active) | 43.2% | 16.2% | 57.4% | 16.2% | 35.1% | 52.8% | 35.3% | -15% (active) | 44.6% | 26.3% | 39.5% | -7.43% (active) |
| Cc1cc(NC(=O)/C=C/c2ccc([N+](=O)[O-])cc2)ccc1S(=O)(=O)F | 103% | 102% | 94.7% | 103% | 119% | 112% | 98.2% | 106% | 109% | 100% | 105% | 81.3% | 98.6% | 103% | 101% | 122% | 106% | 110% | 102% | 99.7% |
| Cc1cccc(N(C)c2cccc3c2C(=O)[Se]C3)c1C | 62.8% | 27.1% | 48.2% | 63.7% | 44.7% | 26.7% | 31.6% |  | 58.8% | 66% | 54% | 4.83% (active) | 20.2% | 40.7% | 28.2% | 66.3% | 52.4% | 67.1% | 47.5% | 78% |
